The campaign covered roughly 5,500 compounds. About 2,000 (36%) were called active. Roughly 18% stayed inconclusive and do not appear here. No stated cut-off is given here; in the data, active means normalized growth mostly below about 0.91 (no sharp cut-off); inconclusive means no clear call, values can overlap the other calls; inactive means mostly above about 0.92. Some of the results follow.
Assay: chemical genetic growth profiling, strain panel (AID 1159580);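 further: tested at 20 µM; growth read once vehicle control cultures reached saturation at 30 °C; 1 = growth at the plate median or of vehicle wells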
Settings: S. cerevisiae deletion strains, growth OD

Measured: normalized growth

NNC(=O)COc1ccc(C2SCCS2)cc1
active: locus YDL101C, strain DUN1, stronger effect = lower value 0.337 | locus YDL214C, strain PRR2, stronger effect = lower value 0.16 | locus YDR477W, strain SNF1, stronger effect = lower value 0.197 | locus YER123W, strain YCK3, stronger effect = lower value 0.148 | locus YER133W, strain GLC7, stronger effect = lower value 0.4 | locus YFR019W, strain FAB1, stronger effect = lower value 0.144 | locus YGR040W, strain KSS1, stronger effect = lower value 0.233 | locus YGR052W, strain FMP48, stronger effect = lower value 0.152 | locus YGR092W, strain DBF2, stronger effect = lower value 0.13 | locus YHR030C, strain SLT2, stronger effect = lower value 0.104 | locus YHR079C, strain IRE1, stronger effect = lower value 0.127 | locus YHR082C, strain KSP1, stronger effect = lower value 0.188 | locus YHR205W, strain SCH9, stronger effect = lower value 0.162 | locus YJL095W, strain BCK1, stronger effect = lower value 0.128 | locus YJL157C, strain FAR1, stronger effect = lower value 0.163 | locus YJR066W, strain TOR1 (second series), stronger effect = lower value 0.156 | locus YJR066W, strain TOR1, stronger effect = lower value 0.159 | locus YKL048C, strain ELM1, stronger effect = lower value 0.215 | locus YKL067W, strain YNK1, stronger effect = lower value 0.141 | locus YKL101W, strain HSL1, stronger effect = lower value 0.153 | locus YKL203C, strain TOR2, stronger effect = lower value 0.209 | locus YLR113W, strain HOG1, stronger effect = lower value 0.171 | locus YLR133W, strain CKI1, stronger effect = lower value 0.194 | locus YLR403W, strain SFP1, stronger effect = lower value 0.152 | locus YML070W, strain DAK1, stronger effect = lower value 0.145 | locus YMR205C, strain PFK2 (second series), stronger effect = lower value 0.151 | locus YMR277W, strain FCP1, stronger effect = lower value 0.85 | locus YNL020C, strain ARK1, stronger effect = lower value 0.195 | locus YNL183C, strain NPR1, stronger effect = lower value 0.187 | locus YNL207W, strain RIO2, stronger effect = lower value 0.829 | locus YNL307C, strain MCK1 (second series), stronger effect = lower value 0.157 | locus YOL136C, strain PFK27, stronger effect = lower value 0.159 | locus YOR061W, strain CKA2, stronger effect = lower value 0.115 | locus YOR119C, strain RIO1, stronger effect = lower value 0.183 | locus YOR231W, strain MKK1, stronger effect = lower value 0.159 | locus YPL031C, strain PHO85, stronger effect = lower value 0.201 | locus YPL153C, strain RAD53, stronger effect = lower value 0.181 | locus YPL204W, strain HRR25, stronger effect = lower value 0.234 | locus YPL256C, strain CLN2, stronger effect = lower value 0.173 | locus YPR106W, strain ISR1, stronger effect = lower value 0.575 | locus YPR111W, strain DBF20, stronger effect = lower value 0.608 | strain NNK1, stronger effect = lower value 0.24
inactive: locus YBL105C, strain PKC1, stronger effect = lower value 0.962 | locus YBR135W, strain CKS1, stronger effect = lower value 0.954 | locus YBR136W, strain MEC1, stronger effect = lower value 0.986 | locus YBR160W, strain CDC28, stronger effect = lower value 0.96 | locus YDL017W, strain CDC7, stronger effect = lower value 0.971 | locus YDL028C, strain MPS1, stronger effect = lower value 0.964 | locus YDL108W, strain KIN28, stronger effect = lower value 0.97 | locus YDR052C, strain DBF4, stronger effect = lower value 0.969 | locus YDR226W, strain ADK1, stronger effect = lower value 0.962 | locus YFR003C, strain YPI1, stronger effect = lower value 0.974 | locus YFR028C, strain CDC14, stronger effect = lower value 0.973 | locus YIL147C, strain SLN1, stronger effect = lower value 0.969 | locus YJR016C, strain ILV3, stronger effect = lower value 0.939 | locus YKL193C, strain SDS22, stronger effect = lower value 0.927 | locus YMR001C, strain CDC5, stronger effect = lower value 0.95 | locus YNL006W, strain LST8, stronger effect = lower value 0.945 | locus YNL161W, strain CBK1, stronger effect = lower value 0.941 | locus YNL222W, strain SSU72, stronger effect = lower value 0.934 | locus YOR329C, strain SCD5, stronger effect = lower value 0.972 | locus YPL209C, strain IPL1, stronger effect = lower value 0.965 | locus YPR025C, strain CCL1, stronger effect = lower value 0.954

Reference: PubChem BioAssay AID1159580 (chemical genetic matrix, 2015)
